{"source": "PubChem BioAssay AID686979", "about": "(National Center for Advancing Translational Sciences (NCATS), 2013)", "note": "Out of some 420,000 compounds screened, about 50,000 (12%) were called active. Inconclusive results (about 26%) are left out. The full list was thinned out, with actives kept by preference. Unmarked numbers belong to inactive results. Calls come from the whole dose curve; as a rule, active = well fitted inhibition curve with a large enough effect; inconclusive = small, poorly fitted or top-dose-only effect; inactive = flat fitted curve, though single readings scatter.", "data": [{"experiment": "qHTS for Inhibitors of human tyrosyl-DNA phosphodiesterase 1 (TDP1): qHTS in cells in presence of CPT; note: nearly all actives have a fitted effect of over 55% in size; note: potency is the fitted concentration of half-maximal effect; for activity change, negative = growth inhibition: % is set by controls: 0 for no effect and ±100 for the full control effect", "details": "chicken DT40 Tdp1-/-;hTDP1 cells + 20 nM CPT, ATP luminescence, 48 h; series mostly up to 46.2 µM; activity change, negative = growth inhibition: at the top concentration", "method_in_brief": "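Chicken DT40 Tdp1-/- cells stably complemented with human TDP1 were seeded at 400 cells/well in medium containing 20 nM camptothecin, exposed to pin-transferred compounds, and grown at 37 °C for at least 48 hr. Viability was read as ATP luminescence.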", "values": [{"compound": "O=C(OCC(=O)N1CCN(C(=O)c2ccco2)CC1)c1c(Cl)cccc1Cl", "activity change, negative = growth inhibition": "-3.35%"}, {"compound": "O=C(NCC1CCCO1)c1cc(-c2ccccc2)nc2ccccc12", "note": "(configuration not stated)", "activity change, negative = growth inhibition": "-17%"}, {"compound": "CCN(CC)c1ccc(NC(=O)CN2CCN(c3ccccn3)CC2)cc1", "activity change, negative = growth inhibition": "-21.9%"}, {"compound": "CC1=Nc2cc(C(=O)N3CCC(C)CC3)ccc2Sc2ccc(Cl)cc21", "Potency": "14.6 µM (active)"}, {"compound": "COc1ccc(CCn2c(NCCCN3CCOCC3)nc3c2c(=O)[nH]c(=O)n3C)cc1", "activity change, negative = growth inhibition": "-3.75%"}, {"compound": "COCCN(CC(=O)Nc1ccccc1C)S(=O)(=O)c1ccc(S(=O)(=O)N2CCCC2)cc1", "activity change, negative = growth inhibition": "-16.1%"}, {"compound": "O=c1nc(NO)ccn1C1CCCO1", "note": "(configuration not stated)", "activity change, negative = growth inhibition": "-3.51%"}, {"compound": "CC(=O)Nc1ccc(S(=O)(=O)N2CCSCC2)cc1", "activity change, negative = growth inhibition": "-3.56%"}, {"compound": "NC(=O)C1=C[C@H](c2csc3ccccc23)C[C@H](OCc2ccc(CO)cc2)O1", "Potency": "14.6 µM (active)"}, {"compound": "CCn1c(CC(=O)Nc2ccccc2C)nnc1SCC(=O)NC1=NCCS1", "activity change, negative = growth inhibition": "-4.53%"}, {"compound": "COc1ccc(CC(=O)N/N=C(\\C)c2ccccn2)cc1", "Potency": "3.66 µM (active)"}, {"compound": "COCCNC(=S)N1CCN(C)CC1", "activity change, negative = growth inhibition": "2.15%"}, {"compound": "C/C=C(\\C)C(=O)O[C@H]1CC(C)=C2C(=O)C=C(C)C2[C@@H]2OC(=O)[C@@](C)(OC(=O)C=C(C)C)C21", "note": "(some centres not stated)", "activity change, negative = growth inhibition": "-19.3% [at 9.04 µM]"}, {"compound": "CC(C)Oc1cc(F)ccc1-c1cc(C(=O)Nc2cccc(Cl)c2)[nH]n1", "Potency": "18.4 µM (active)"}, {"compound": "O=C(/C=C/[C@H]1O[C@@H](n2cnc3c(NC(=O)c4ccccc4)ncnc32)[C@H](O)[C@@H]1O)NCc1ccccc1", "activity change, negative = growth inhibition": "-25.5%"}, {"compound": "CCOCCCNCc1ccc(OCc2ccc(F)cc2)c(OC)c1", "activity change, negative = growth inhibition": "-17.6%"}, {"compound": "CC1Cc2cc(S(=O)(=O)CCC(=O)NCc3ccc(Cl)cc3)ccc2N1C(=O)C1CC1", "note": "(configuration not stated)", "Potency": "3.66 µM (active)"}, {"compound": "COC(=O)CCNC(=O)c1ccc2[nH]c(C)c(C)c2c1", "activity change, negative = growth inhibition": "-14.2%"}, {"compound": "CCc1ccccc1NC1c2ccccc2C(=O)N1c1cccnc1", "note": "(configuration not stated)", "activity change, negative = growth inhibition": "-23%"}, {"compound": "CCCNC(=O)C1CCN(c2nc3ccc(C)cc3[nH]2)CC1", "activity change, negative = growth inhibition": "-11.4%"}, {"compound": "O=C(c1cc(COc2c(F)cccc2F)on1)N1CCSCC1", "activity change, negative = growth inhibition": "-14.8%"}, {"compound": "CC(=O)Nc1ccc(NC(=O)[C@@H](NC(=O)c2cccc(C)c2)C(C)C)cc1", "activity change, negative = growth inhibition": "6.73%"}, {"compound": "O=C(O)COc1ccc(/C=N/O)cc1Br", "activity change, negative = growth inhibition": "-0.568%"}, {"compound": "Cc1ccc(NC(=O)Cn2c(=O)n(-c3ccccc3)c(=O)c3c4c(sc32)CCCC4)cc1", "Potency": "14.6 µM (active)"}, {"compound": "Cc1ccc(N2CCN(c3ccc([N+](=O)[O-])cn3)CC2)c(C)c1", "activity change, negative = growth inhibition": "-24.7%"}, {"compound": "CCCc1cc(=O)oc2c(C)c(OCC(=O)N3CCC(C(=O)O)CC3)ccc12", "activity change, negative = growth inhibition": "-4.53%"}, {"compound": "Cc1cc2c(C)nc(N/N=C/c3ccccc3)nc2o1", "activity change, negative = growth inhibition": "0.913%"}, {"compound": "C#CCOCCOCCOCCNc1nc(N2CCN(C(=O)C([C@@H](C)CC)n3cc(C(N)COC(=O)C(F)(F)F)nn3)CC2)nc(N2CCN(C(=O)[C@H](CCCCN)n3cc(C(N)CC(C)C)nn3)CC2)n1", "note": "(some centres not stated)", "activity change, negative = growth inhibition": "-11.4%"}, {"compound": "O=C(Nc1cccc(Cl)c1)c1csnn1", "activity change, negative = growth inhibition": "-1.59%"}, {"compound": "COc1cc(OC)cc(C(=O)NNC(=O)Cc2cccs2)c1", "activity change, negative = growth inhibition": "-7.38%"}, {"compound": "O=C1OC(Oc2ccc(Br)cc2)(c2ccccc2)c2ccccc21", "note": "(configuration not stated)", "activity change, negative = growth inhibition": "-0.929%"}, {"compound": "O=C(CN1C(=O)NC2(CCCC2)C1=O)Nc1ccc(F)c(F)c1F", "activity change, negative = growth inhibition": "1.12%"}, {"compound": "O=C(Nc1c(C(=O)N2CCN(c3ccc(F)cc3)CC2)oc2ccccc12)c1ccco1", "Potency": "16.4 µM (active)"}, {"compound": "COc1ccc(S(=O)(=O)N2CCC(C(=O)NCCC(=O)Nc3ccccc3OC)CC2)cc1", "activity change, negative = growth inhibition": "-19%"}, {"compound": "Cc1cccc(C(=O)NCc2nnc(SC(C)C(=O)Nc3nnc(C)s3)n2C)c1", "note": "(configuration not stated)", "activity change, negative = growth inhibition": "-34.3%"}, {"compound": "COc1cccc(-c2noc(C3CCCN(C(=O)c4ccc(F)cc4)C3)n2)c1", "note": "(configuration not stated)", "activity change, negative = growth inhibition": "12%"}, {"compound": "O=C1COc2ccc(S(=O)(=O)Nc3ccc(OC(F)(F)F)cc3)cc2N1", "activity change, negative = growth inhibition": "-29.6%"}, {"compound": "CCCCCC(O)(CCN1CCCCC1)c1ccccc1", "note": "(configuration not stated)", "activity change, negative = growth inhibition": "-22.8%"}, {"compound": "CN(C(=O)CN1C(=O)/C(=C/c2ccc(Cl)cc2)SC1=S)C1CCS(=O)(=O)C1", "note": "(configuration not stated)", "Potency": "18.4 µM (active)"}, {"compound": "CCc1cc(-c2n[nH]c(=S)n2CC(C)C)cs1", "activity change, negative = growth inhibition": "-6.11%"}, {"compound": "CCN(CC(=O)NCc1cccs1)C(=O)c1ccc(OC)c(S(=O)(=O)N2CCOCC2)c1", "activity change, negative = growth inhibition": "-0.26%"}, {"compound": "COCC1CCN(C(=O)c2ccc3oc(Cc4ccccc4)nc3c2)C1", "note": "(configuration not stated)", "activity change, negative = growth inhibition": "1.38%"}, {"compound": "O=C(Cc1ccc(Cl)cc1)NC1CCS(=O)(=O)C1", "note": "(configuration not stated)", "activity change, negative = growth inhibition": "-2.99%"}, {"compound": "Cc1occc(=O)c1OCc1ccc(F)cc1", "activity change, negative = growth inhibition": "13.4%"}, {"compound": "COC(=O)/C=C\\C(=O)Nc1cccc([N+](=O)[O-])c1", "Potency": "1.03 µM (active)"}, {"compound": "Cc1ncc2c(c1CNS(=O)(=O)N(C)C)CCN(C(=O)c1ccccc1F)C2", "activity change, negative = growth inhibition": "12.2% [at 9.04 µM]"}, {"compound": "COc1ccc(C(=O)COC(=O)CCCC(=O)Nc2cc(C(F)(F)F)ccc2Cl)cc1", "activity change, negative = growth inhibition": "-17.6%"}, {"compound": "Cn1ccnc1SCC(=O)Nc1ccc2c(c1)OCCO2", "activity change, negative = growth inhibition": "15%"}, {"compound": "CCOC(=O)c1ccc(NC(=O)c2c(NCc3cccc(OC)c3)sc3c2CCC3)cc1", "Potency": "10.3 µM (active)"}, {"compound": "CC(=O)c1c(C)[nH]c(C(=O)N2CCN(S(=O)(=O)c3ccc(F)c(F)c3)CC2)c1C", "Potency": "0.231 µM (active)"}, {"compound": "Cc1cccc(C(=O)NCC(=O)OCC(=O)N2CC3(C)CC2CC(C)(C)C3)c1", "note": "(configuration not stated)", "activity change, negative = growth inhibition": "1.66%"}, {"compound": "C=CCOc1cccc(C2C(C(=O)c3ccc(C)o3)=C(O)C(=O)N2CCCn2ccnc2)c1", "note": "(configuration not stated)", "activity change, negative = growth inhibition": "10.3%"}]}]}
